Shown are actives, neighbours in structure and some others; about 6% of the full set was active somewhere.
DRD3 antagonist – blocks the human D3 dopamine receptor | AID 652054 | D3R cells, DiscoveRx beta-arrestin luminescence, antagonist mode; hits give low values | 360,000 compounds, 2.5% hits | max response, negative = inhibition, % | P35462; in the data active = max response below about -50%; inconclusive = no clear call, values can overlap the other calls; note: % is set by controls: 0 for no effect and ±100 for the full control effect
Target sequence (P35462 whole entry, looked up): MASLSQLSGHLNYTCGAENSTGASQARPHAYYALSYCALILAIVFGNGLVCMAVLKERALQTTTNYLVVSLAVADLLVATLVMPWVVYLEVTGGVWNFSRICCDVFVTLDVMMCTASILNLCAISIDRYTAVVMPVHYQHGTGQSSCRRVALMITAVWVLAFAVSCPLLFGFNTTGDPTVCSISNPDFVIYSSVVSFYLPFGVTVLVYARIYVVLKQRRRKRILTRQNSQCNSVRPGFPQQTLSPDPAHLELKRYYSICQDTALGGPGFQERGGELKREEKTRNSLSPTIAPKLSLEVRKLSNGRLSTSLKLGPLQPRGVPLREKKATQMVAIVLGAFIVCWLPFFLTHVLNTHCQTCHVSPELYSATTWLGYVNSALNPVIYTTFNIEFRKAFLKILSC
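Cells plated overnight at 1500 cells/well, then exposed to library compounds with dopamine controls for 90 minutes at 37 degrees C. DiscoveRx reagent added for 30–60 minutes at room temperature; luminescence read, quantitative HTS format.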
D1 potentiator – human D1 dopamine receptor positive modulation | HEK293 TREx D1 cells, calcium flux, dopamine EC20 potentiation | potentiation, % at 10 µM | 360,000 compounds, 0.036% hits; in the data active = potentiation above about 30%; note: 0% is about no effect
Chronic BCR inh – blocks chronic active B-cell receptor signaling; 340,000 compounds, 0.05% hits; Potency, µM (doses to about 46.1 µM), inactives show at the top dose activity change, negative = inhibition, usual class: inhibitors; ABC-DLBCL IkBa-CBG/CBR reporter, luminescence ratio, 4 h; active = well fitted inhibition curve with a large enough effect in the signal ratio, with a control signal flat, not every such curve was filed as active; inconclusive = small, poorly fitted or top-dose-only effect, or effect the other way, or a change in a side signal; the % refers to the signal ratio;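 note: potency is the fitted concentration of half-maximal effect; plate controls were basal doxycycline-induced cells for no effect and cells given 10 µM MG132 for full effect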
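Cell line TMD8 (human ABC DLBCL), stably expressing tet-inducible CBG68-IkBa fusion and CBR; IMDM/0.5% FBS; cpd up to 46 uM; dox induction, 4 h, 37C/5% CO2; dual luminescence; green/red ratio; MG132 control.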
DRD3 agonist – D3 dopamine receptor (human) agonism | P35462 | 410,000 compounds, 0.58% hits | AID 652048 | D3R DiscoveRx beta-arrestin cells, luminescence, 90 min | max activation, %; in the data active = max activation above about 30%; note: 0% is about no effect
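Agonist mode: compounds and dopamine controls were applied to plated cells for 90 min at 37 degrees C after an overnight attachment at 1500 cells/well. Luminescent read-out followed 30 - 60 minutes at room temperature with DiscoveRx detection reagent.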
D1 antagonist – blocks dopamine activation of the human D1 receptor. HEK293 TREx D1 cells, calcium flux, dopamine EC80; hits give low values. AID 504652. 360,000 compounds, 3.2% hits. activity change, negative = inhibition, % at 10 µM. P21728; in the data active = activity change below about -30%; note: % is set by controls: 0 for no effect and ±100 for the full control effect
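Allosteric or orthosteric antagonism assessed as attenuation of the calcium response to EC80 dopamine, added 180 s after compound, in induced HEK293 Trex D1 cells loaded with no-wash calcium dye.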
D1 agonist – activates the human D1 dopamine receptor; HEK293 T-REx D1 cells, calcium flux, agonist mode; activation, % at 2 µM; P21728; 360,000 compounds, 1% hits; in the data active = activation above about 30%; note: 0% is about no effect
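Tetracycline-induced HEK293 TREx D1 cells, force-coupled to calcium signalling, were dye-loaded with a no-wash calcium kit. Compound was pin-added after a 10 s baseline. Fluorescence was read kinetically at 1 cycle/s for 180 s, with calcium rises flagged as agonism.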
Starred values were filed as active, the others as inactive; ? = inconclusive; · = no result shown.

SMILES	DRD3 antagonist	D1 potentiator	Chronic BCR inh	DRD3 agonist	D1 antagonist	D1 agonist
CCCCNc1c(-c2ccc(F)cc2)nc2nc(C)cc(C)n12	-7.3	·	·	-0.3	·	·
CCOc1ccc(CCNC(=O)c2ccc(Cn3c(=O)c4cccn4c4cccnc43)cc2)cc1	·	-3.5	·	-4.2	-4.5	8.0
CCOC(=O)c1c(O)c2c(n(Cc3ccco3)c1=O)CCCC2	57.6	-1.4	-5.6%	43.6*	-2.0	0.3
COc1ccc(S(=O)(=O)N2CCCCC2c2cc(C(=O)NCc3cccnc3)no2)cc1 (centres undefined)	-12.1	·	·	-2.0	·	·
COc1cccc(N2CCN(C3=NS(=O)(=O)C(c4ccc(C)cc4)=C3C)CC2)c1	·	-1.1	·	-7.6	0.8	0.4
Cc1cc(Cl)ccc1OCc1cc(=O)n2c3c(sc2n1)CCCC3	·	1.1	·	11.0	-30.8*	2.6
Cc1nnc2c3ccccc3nc(Nc3cccc(O)c3)n12	·	-1.8	·	9.5	-23.7	0.9
O=C(c1ccccc1)N1CCN(CC#Cc2ccccc2)CC1	-6.5	-2.7	?	26.3	0.2	-1.1
Cc1ccc2c(c1)C(CCN)C(=O)N2Cc1ccccc1 (centres undefined)	-105.9*	-4.8	2.7%	-30.4	-5.8	6.6
CC(C)(C)OC(=O)N1CCC(c2c(C(=O)NCCc3ccccc3)cnn2-c2ccc(F)cc2)CC1	·	-5.0	·	7.1	10.0	2.8
O=C(NCCc1ccc2c(c1)OCCO2)c1cccc(S(=O)(=O)N2CCCC2)c1	6.5	-0.7	?	-0.3	6.0	-0.2
COc1ccc(CNC(=O)Cc2csc(NC(=O)Nc3ccccc3OC)n2)cc1	9.5	-0.7	4.5%	-14.6	-34.9*	-0.3
Cc1ccc(CCNC(=O)c2ccc(CS(=O)(=O)c3ccc(Cl)cc3)o2)cc1	·	-2.0	1.4%	-15.1	6.0	3.3
O=C(CN1CCN(c2ccccc2F)CC1)c1c[nH]c2ccc(F)cc12	-10.3	-4.5	?	-3.5	·	4.8
O=NN(CCCl)C(=O)NC1CCCCC1	·	·	·	11.9	·	·
O=C(NCCN1CCC(n2c(=O)[nH]c3ccccc32)CC1)C(c1ccccc1)c1ccccc1	-78.3*	·	·	-15.7	·	·
NCCOc1ccc(C2CCCCC2)cc1	0.6	5.5	?	-9.6	32.1	32.5*
CCOc1ccc(-n2c(N)c(C(=O)NCc3ccco3)c3nc4ccccc4nc32)cc1	-79.4*	2.7	?	-12.7	-6.3	2.9
COCCNc1nc(NCCN2CCNC2=O)c2sc(-c3ccccc3)cc2n1	-7.9	·	·	-4.7	·	·
COc1ccc2c(CC(=O)Nc3cccc(S(=O)(=O)N4CCOCC4)c3)coc2c1	-6.3	-11.4	-18.8%	1.5	-87.4*	0.6
Clc1ccccc1-c1nnc(COc2ccccc2)o1	·	1.8	·	-7.3	-6.7	1.3
CCCN(C)C1CN(Cc2cn(Cc3ccc(OC)cc3)nn2)S(=O)(=O)C1 (centres undefined)	-2.9	·	·	-3.2	·	·
c1ccc2c(c1)OCC(CNCC1COc3ccccc3O1)O2 (centres undefined)	-80.6*	-7.0	?	-7.5	-5.9	-0.6
COc1cc(Br)c(C[N+]2(CCOCCC3CCC4CC3C4(C)C)CCOCC2)cc1OC (centres undefined)	·	·	·	0.0	·	·
CC(=Nc1cccc(C)c1)c1sc2ccccc2c1O	-23.6	-1.4	-0.9%	2.4	3.0	23.2
SMILES	DRD3 antagonist	D1 potentiator	Chronic BCR inh	DRD3 agonist	D1 antagonist	D1 agonist
CCSC1=NSC2=NC(=O)/C(=C\c3coc4ccccc4c3=O)C(=N)N12	11.7	3.5	?	2.9	-42.8*	324.9*
CCN(CC)CCn1c(=N)n(CC(=O)c2ccc(Br)s2)c2ccccc21	-73.2*	-12.5	?	-24.3	-11.8	13.1
CCc1c(C)sc2nc(C(C)C)nc(SCC(=O)N3CCc4ccccc4C3)c12	57.6	1.2	12.5%	49.6*	7.3	1.4
CN1CCN(C(=O)CN(Cc2ccc(Cl)cc2)S(C)(=O)=O)CC1	-10.3	3.2	3.8%	7.0	-4.2	0.5
COC(=O)Cc1ccccc1NS(=O)(=O)c1ccc(C)cc1	-20.0	·	·	2.0	·	·
CC(C)C(NC(=O)c1ccc(F)cc1)C(=O)N1CCC1 (centres undefined)	-8.4	-6.7	-0.3%	4.0	-37.3*	0.0
CC(=O)Nc1cccc(NC(=O)C2(c3cccs3)CCOCC2)c1	·	0.5	0.6%	0.9	·	-2.4
O=C(c1cc(-c2ccc(Cl)cc2)on1)N(Cc1ccc(F)cc1)Cc1ccco1	·	-0.5	·	-7.5	-39.0*	30.4*
Cc1cccc(C)c1NC(=O)C(c1ccccc1F)n1c(=O)c(-c2cc3ccccc3[nH]2)nc2ccccc21 (centres undefined)	32.2	·	·	14.9	·	·
COc1ccc(C(NC(=O)C2CCN(CCOc3ccc(Cl)cc3Cl)CC2)c2ccccn2)cc1 (centres undefined)	-69.6*	·	·	-24.4	·	·
Cc1cc(NC(=O)CCSc2ccccc2)ccc1Br	2.6	-9.3	?	0.6	-30.4*	5.1
O=C1CC(c2ccc(S(=O)(=O)NCc3ccccc3)cc2)CN1 (centres undefined)	-16.1	-4.8	-4.0%	1.2	-18.3	0.4
O=S(Cc1ccc(Cl)cc1)c1ccccc1 (centres undefined)	5.6	·	·	66.2*	·	·
COc1ccc(-c2nc(-c3ccccc3)nc(N3CCN(C)CC3)c2C#N)cc1	-85.3*	·	8.4%	-11.7	·	·
O=C(c1ccc(N2C(=O)c3ccccc3C2=O)cc1)N1CCN(S(=O)(=O)c2ccccc2F)CC1	0.0	·	·	5.3	·	·
CCOc1ccc(NS(=O)(=O)c2ccc3[nH]cc(C(=O)N4CCCC4)c(=O)c3c2)cc1	·	0.1	·	-2.1	-2.6	1.5
COc1ccc(CNC(=O)C2=CC(c3ccc(C)cc3)=NS(=O)(=O)N2C)cc1	-11.1	-19.0	-3.2%	-9.5	-33.9*	-0.9
COc1cc(O)oc1C=Nc1ccc(Cl)cc1	-20.8	-8.9	-10.2%	-3.3	14.7	1.9
COc1cccc(NC(=O)Cn2cc(C(=O)c3ccco3)c3ccccc32)c1	·	-1.2	·	11.1	-4.3	3.7
C/C(=N\NC(=O)c1c(Cl)c(C)nn1C)c1ccc(NC(=O)COc2ccc(Cl)cc2C)cc1	56.6	-16.4	-2.7%	1.5	-40.6*	0.5
Cc1ccc(COC(=O)c2[nH]c3c(c2C)C(=O)CC(c2ccc(Cl)cc2)C3)cc1 (centres undefined)	·	5.2	·	0.1	5.6	1.9
O=C(c1ccc(NC2=NC3CS(=O)(=O)CC3S2)cc1)N1CCN(c2ccccc2F)CC1 (centres undefined)	-61.0*	-12.6	10.6%	-10.2	0.7	3.1
CCCCN1C(=O)c2[nH]nc(-c3ccccc3O)c2C1c1ccc(OCc2ccccc2)cc1 (centres undefined)	·	3.4	·	13.3	4.3	1.1
N#CC1(NC(=O)COC(=O)/C=C/c2ccc3ccccc3n2)CCCCC1	-7.6	-12.7	-4.9%	2.1	-50.4*	5.0
